Test results as given in PubChem BioAssay (NCATS).
Results filed as inconclusive are left out. Calls of active or inactive are those of the source. The call rests on the fitted dose curve; in most records, active means well fitted curve in the direction sought with a large enough effect; inconclusive means small, poorly fitted or top-dose-only effect, or another doubt; inactive means no such curve, though single readings can be large; an effect the other way counts as inactive or inconclusive.

Tests used:
[1] = qHTS of pediatric cancer cell lines to identify multiple opportunities for drug repurposing: Primary screen for SJ-GBM2 cells (AID 1347091)
Summary of the method: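 Cell viability, CellTiter-Glo luminescence; 500-1,000 cells/well, 8- or 11-point titration, 48 h compound exposure at 37 degrees C, 5% CO2. Controls: DMSO neutral, bortezomib 2.3 µM final as positive.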

[2] = qHTS of pediatric cancer cell lines to identify multiple opportunities for drug repurposing: Primary screen for A673 cells (AID 1347092); further: nearly all actives have a fitted effect of over 45% in size
Summary of the method: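 A673 cells (500-1,000 cells/well in growth media) were pre-incubated 5 h at 37 degrees C, then exposed to compounds for 48 h. Viability was read as CellTiter-Glo luminescence; concentration-response curves came directly from the primary screen.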

[3] = qHTS of pediatric cancer cell lines to identify multiple opportunities for drug repurposing: Primary screen for SK-N-MC cells (AID 1347093)
Summary of the method: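 Metabolically active cells were quantified by ATP-dependent luminescence (CellTiter-Glo, 15 min at room temperature) following 48 h treatment. Cells had been plated at 500-1,000 per well and settled for 5 h beforehand.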

[4] = qHTS of pediatric cancer cell lines to identify multiple opportunities for drug repurposing: Primary screen for BT-37 cells (AID 1347094)
Summary of the method: (§1)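 Following a 5-hour attachment period, cells at 500-1,000/well received compounds and were cultured for 48 hours. CellTiter-Glo was added and luminescence read to estimate viable, metabolically active cells.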

[5] = qHTS of pediatric cancer cell lines to identify multiple opportunities for drug repurposing: Primary screen for NB-EBc1 cells (AID 1347095)
Summary of the method: as §1

[6] = qHTS of pediatric cancer cell lines to identify multiple opportunities for drug repurposing: Primary screen for U-2 OS cells (AID 1347096); further: nearly all actives have a fitted effect of over 50% in size
Summary of the method: (§2)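 Cells (500-1,000/well) rested 5 h, then received compounds for 48 h; metabolically active cells were measured by CellTiter-Glo luminescence. Final concentrations spanned up to 46 µM (MIPE, 11-point) or 0.59 nM-46 µM (NPC, 8-point) in primary screens, 11-point in follow-ups.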

[7] = qHTS of pediatric cancer cell lines to identify multiple opportunities for drug repurposing: Primary screen for Saos-2 cells (AID 1347097); further: nearly all actives have a fitted effect of over 40% in size
Summary of the method: as §1

[8] = qHTS of pediatric cancer cell lines to identify multiple opportunities for drug repurposing: Primary screen for SK-N-SH cells (AID 1347098); further: nearly all actives have a fitted effect of over 65% in size
Summary of the method: as §2

[9] = qHTS of pediatric cancer cell lines to identify multiple opportunities for drug repurposing: Primary screen for LAN-5 cells (AID 1347100)
Summary of the method: as §2

[10] = qHTS of pediatric cancer cell lines to identify multiple opportunities for drug repurposing: Primary screen for BT-12 cells (AID 1347101); further: nearly all actives have a fitted effect of over 25% in size
Summary of the method: as §2

[11] = qHTS of pediatric cancer cell lines to identify multiple opportunities for drug repurposing: Primary screen for Rh18 cells (AID 1347102); further: nearly all actives have a fitted effect of over 65% in size
Summary of the method: as §2

[12] = qHTS of pediatric cancer cell lines to identify multiple opportunities for drug repurposing: Primary screen for OHS-50 cells (AID 1347103); further: nearly all actives have a fitted effect of over 40% in size
Summary of the method: as §2

[13] = qHTS of pediatric cancer cell lines to identify multiple opportunities for drug repurposing: Primary screen for RD cells (AID 1347104); further: nearly all actives have a fitted effect of over 55% in size
Summary of the method: as §1

[14] = qHTS of pediatric cancer cell lines to identify multiple opportunities for drug repurposing: Primary screen for control Hh wild type fibroblast cells (AID 1347106); further: nearly all actives have a fitted effect of over 55% in size
Summary of the method: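 Viability after 48 h compound treatment at 37C, 500-1,000 cells/well, read as ATP luminescence with CellTiter-Glo. Primary screens used 11-point (MIPE, 0.78 nM-46 µM) or 8-point (NPC, 0.59 nM-46 µM) final concentrations; follow-up screens used 11-point dilutions.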

[15] = qHTS of pediatric cancer cell lines to identify multiple opportunities for drug repurposing: Primary screen for Rh30 cells (AID 1347107); further: nearly all actives have a fitted effect of over 75% in size
Summary of the method: as §2

[16] = qHTS of pediatric cancer cell lines to identify multiple opportunities for drug repurposing: Primary screen for Rh41 cells (AID 1347108); further: nearly all actives have a fitted effect of over 70% in size
Summary of the method: as §1

[17] = qHTS of pediatric cancer cell lines to identify multiple opportunities for drug repurposing: Primary screen for NB1643 cells (AID 1347099); further: nearly all actives have a fitted effect of over 50% in size
Summary of the method: as §1

[18] = qHTS of pediatric cancer cell lines to identify multiple opportunities for drug repurposing: Primary screen for MG 63 (6-TG R) cells (AID 1347105); further: nearly all actives have a fitted effect of over 50% in size
Summary of the method: as §1

[19] = qHTS of pediatric cancer cell lines to identify multiple opportunities for drug repurposing: Confirmatory screen for A673 cells (AID 1347110); further: nearly all actives have a fitted effect of over 65% in size
Summary of the method: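 A673 cells seeded at 500-1,000 cells/well, rested 5 h, then dosed; primary MIPE 11-point (0.78 nM to 46 µM), NPC (0.59 nM to 46 µM); confirmatory 11-point. CellTiter-Glo luminescence after 48 h.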

Measured: Potency
Potency means the concentration at half of the fitted maximal effect.

c1cc(N[C@@H]2CCNC2)nc(-c2cnc3ccc(-c4cn[nH]c4)cn23)c1
active: [1] 16.6 µM | [2] 2.96 µM | [3] 4.69 µM | [4] 19.3 µM | [7] 18.7 µM | [8] 24.1 µM | [9] 11.8 µM | [10] 17.2 µM | [11] 20.9 µM | [12] 19.3 µM | [13] 16.6 µM | [14] 23.5 µM | [16] 16.6 µM
inactive: [5] | [6] | [15]

O=C(C=CC#Cc1cccc(NS(=O)(=O)c2ccccc2)c1)NO
inactive: [14]
active: [1] 1.66 µM | [2] 1.48 µM | [3] 0.59 µM | [4] 4.85 µM | [5] 0.833 µM | [6] 2.96 µM | [8] 3.41 µM | [17] 1.18 µM | [9] 1.18 µM | [10] 7.69 µM | [11] 1.66 µM | [12] 5.44 µM | [13] 5.26 µM | [18] 5.9 µM | [15] 11.8 µM | [16] 2.96 µM | [19] 1.65 µM

COc1ccc(S(=O)(=O)Nc2cc(-c3c(O)ccc4ccccc34)c(O)c3ccccc23)cc1
active: [1] 18.7 µM | [2] 7.43 µM | [3] 3.32 µM | [4] 24.3 µM | [5] 8.33 µM | [7] 4.69 µM | [17] 18.7 µM | [9] 7.43 µM | [12] 10.9 µM | [13] 29.6 µM | [18] 18.7 µM
inactive: [6] | [14]

COc1cc(C(=O)NC2CCN(C)CC2)ccc1Nc1ncc2c(n1)N(C1CCCC1)CCC(=O)N2C(C)C
active: [1] 2.35 µM | [2] 2.96 µM | [3] 1.18 µM | [4] 2.43 µM | [5] 0.662 µM | [8] 6.07 µM | [17] 3.72 µM | [9] 1.18 µM | [10] 21.7 µM | [11] 18.7 µM | [12] 3.43 µM | [13] 20.9 µM | [18] 2.96 µM
inactive: [6] | [14]

C[C@@H]1CC[C@@]2(OC1)OC1CC3C4CC=C5CC(O)CCC5(C)C4CCC3(C)C1[C@@H]2C (stereo partly specified)
not listed: [17] | [19]
inactive: all other assays above

CN1CCc2c(c3ccccc3n2Cc2ccc(C(=O)NO)cc2)C1
inactive: [14]
active: [1] 23.5 µM | [2] 5.9 µM | [3] 2.96 µM | [4] 30.6 µM | [5] 20.9 µM | [6] 23.5 µM | [7] 18.7 µM | [8] 24.1 µM | [11] 18.7 µM | [12] 13.7 µM | [13] 16.6 µM | [15] 20.9 µM | [16] 13.2 µM

O=c1c(O)c(-c2ccc(O)c(O)c2)oc2cc(O)ccc12
inactive: [6] | [18]
active: [1] 18.7 µM | [2] 29.6 µM | [3] 20.9 µM | [4] 24.3 µM | [5] 23.5 µM | [7] 16.6 µM | [8] 27.1 µM | [9] 16.6 µM | [10] 27.3 µM | [12] 21.7 µM

C#CCC(Cc1cnc2nc(N)nc(N)c2n1)c1ccc(C(=O)N[C@@H](CCC(=O)O)C(=O)O)cc1 (stereo partly specified)
active: [1] 0.118 µM | [2] 0.0296 µM | [3] 0.0235 µM | [4] 0.0544 µM | [5] 0.372 µM | [10] 0.0485 µM | [12] 0.109 µM | [13] 0.0743 µM | [19] 0.0657 µM
inactive: [6] | [7] | [11] | [14] | [15] | [16]

N#CNC(=NCCCCCCOc1ccc(Cl)cc1)Nc1ccncc1
active: [1] 0.001 µM | [2] 0.0023 µM | [3] 0.0033 µM | [4] 0.0039 µM | [5] 0.001 µM | [6] 0.0187 µM | [8] 0.0607 µM | [17] 0.0074 µM | [9] 0.001 µM | [10] 0.544 µM | [11] 0.0187 µM | [12] 21.7 µM | [13] 0.0059 µM | [18] 14.8 µM | [15] 0.0059 µM | [16] 0.0059 µM | [19] 0.0117 µM
inactive: [14]

Nc1nc2c(c(=O)[nH]1)N(C=O)[C@H](CNc1ccc(C(=O)N[C@@H](CCC(=O)O)C(=O)O)cc1)CN2
active: [2] 7.43 µM | [4] 9.68 µM | [9] 10.5 µM | [10] 10.9 µM | [12] 27.3 µM
not listed: [13] | [17] | [19]
inactive: all other assays above

Cn1cc(C=CC(=O)c2cccc(F)c2)cc1C=CC(=O)NO
active: [2] 9.35 µM | [3] 2.96 µM | [8] 24.1 µM | [17] 4.69 µM
inactive: [1] | [4] | [5] | [6] | [10] | [11] | [14] | [15]
